Screens as filed in PubChem BioAssay.
FMDV inh – High Throughput Screening for Foot and Mouth Disease Virus Antivirals. actives 1.2% (n = 410,000). FMDV antiviral cell-based qHTS. Potency, µM (titrated, usually from 57.9 µM), without a hit: top-dose activity change, negative = inhibition, hits mostly inhibitors; calls by dose curve; tested in HEK293T cells; further: read-out not given here; potency means the concentration at half of the fitted maximal effect; on the % scale 0 is the no-effect control and ±100 the full control effect; nearly all actives have a fitted effect of over 45% in size
SARS PLpro yeast – qHTS of Yeast-based Assay for SARS-CoV PLP | S. cerevisiae expressing SARS-CoV PLpro, growth rescue | Potency, µM (doses to about 32.9 µM), for inactives: at the highest dose activity, positive = growth rescue, usual class: activators | actives 0.19% (n = 330,000) | AID 485353, 2010; calls by dose curve; further: potency means the concentration at half of the fitted maximal effect; 0% is about no effect; nearly all actives have a fitted effect of over 55% in size
Marburg entry inh – qHTS for inhibitors of binding or entry into cells for Marburg Virus; Marburg virus pseudotyped entry inhibition, cell reporter; AID 540276, 2011; Potency, µM (series often up to 37.8 µM), inactives show top-dose activity change, negative = inhibition, hits mostly inhibitors; actives 1.8% (n = 300,000); calls by dose curve; tested in HEK293 cells; further: potency means the concentration at half of the fitted maximal effect; on the % scale 0 is the no-effect control and ±100 the full control effect
LASV entry inh – qHTS for Inhibitors of binding or entry into cells for Lassa Virus. Lassa virus pseudotype entry inhibition, cell reporter. Potency, µM (highest dose often 37.9 µM), without a hit: at the top dose activity change, negative = inhibition, hits mostly inhibitors. actives 1.2% (n = 300,000); calls by dose curve; tested in HEK293 cells; further: potency means the concentration at half of the fitted maximal effect; on the % scale 0 is the no-effect control and ±100 the full control effect; nearly all actives have a fitted effect of over 50% in size
HCV inh – qHTS Assay for Inhibitors of Hepatitis C Virus (HCV) | Huh7.5.1 HCVcc-Cre infection, luciferase reporter, 44 h | Potency, µM (series often up to 41.8 µM), without a hit: top-dose activity change, negative = inhibition, most hits filed as inhibitors | actives 3.4% (n = 340,000) | AID 651820, 2012; active means well fitted inhibition curve with a large enough effect; inconclusive means small, poorly fitted or top-dose-only effect, or another doubt; inactive means no such curve, though single readings can be large or run the other way; further: potency means the concentration at half of the fitted maximal effect; on the % scale 0 is the no-effect control and ±100 the full control effect
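Cells (1,000/well) were plated 4 h before compound, then infected with HCVcc-Cre virus (~0.5 moi). After 44 h further culture, infection was read as luciferase luminescence following a 15 min substrate incubation at room temperature.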
HCMV inh – qHTS Assay for inhibitors of the human cytomegalovirus (HCMV). HFF cells, HCMV-luciferase reporter, 72 h; active compounds read low. activity change, negative = inhibition, % at 57.5 µM. actives 4.5% (n = 410,000). AID 1259415, 2018; in the data active means activity change below about -60%; inconclusive means no clear call, values can overlap the other calls; inactive means above about -39%; further: on the % scale 0 is the no-effect control and ±100 the full control effect
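HFF cells seeded 16 h at 37C, treated with compounds, infected with luciferase-reporter HCMV at MOI 1 PFU/cell; luciferase read at 72 h post infection, normalized to buffer-only and Salinomycin controls.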
* hit, by the source's call; ? = inconclusive; nt = not tested or not shown; + = active, no number; [ ] = dose if it differs, or a comment. The list is not random: actives were taken first. Their share in the collection is about 8%.

SMILES	FMDV inh	SARS PLpro yeast	Marburg entry inh	LASV entry inh	HCV inh	HCMV inh
CC(=O)N1CCSc2ccc(S(=O)(=O)Nc3ccccc3C)cc21	-3.6%	1.3%	11.9%[46.1 µM]	?	11.2µM*	-12.2
Cc1ccc2c(C)c(C(=O)Nc3ccc(S(=O)(=O)Nc4onc(C)c4C)cc3)oc2c1	-11.0%	13.7%	4.7%[46.1 µM]	-10.9%[46.1 µM]	0.501µM*	-30.3
CN1CCC(Oc2ccccc2Sc2ccc(C(F)(F)F)cc2)CC1	-24.5%	-8.1%	?	11.6µM*	11.2µM*	?
CCc1ccc(NS(=O)(=O)c2ccc3oc(=O)c4ncn(CC)c4c3c2)cc1	-12.5%	nt	3.6%[46.1 µM]	5.5%[46.1 µM]	nt	0.1
CCN(CC)c1ccc(C(=C2C=CC(=[N+](CC)CC)C=C2)c2ccc(N(CC)CC)cc2)cc1	8.91µM*	nt	nt	nt	1.78µM*	-105.1*
Cc1c(C(=O)NCCc2cccnc2)cnn1-c1ncc2c(n1)-c1ccccc1CC2	-10.1%	nt	nt	nt	nt	nt
COc1ccc(NC(=S)NCc2cccnc2)cc1	12.5%	-1.1%	8.9%[46.1 µM]	6.1%[46.1 µM]	12.4%	-2.1
CCOc1ccccc1CNC(=O)c1cc2oc3ccccc3c2n1CC	-13.9%	-0.8%	3.26µM*	5.17µM*	?	-70.0*
COc1cc2c(C#CCCCO)c(-c3ccsc3)oc(=O)c2cc1OC	-24.5%	1.2%	nt	nt	3.16µM*	-61.2*
COc1ccc(-c2csc(NC(=O)CN3C(=O)C4CCCCC4C3=O)n2)cc1OC (stereo unspecified)	?	18.9%	15.5%	1.3%	?	-4.7
Cc1ccc(S(=O)(=O)CCSc2nc(C)cc(C(F)(F)F)c2C#N)cc1	?	-24.8%	-46.8%	?	?	-70.7*
COc1cc2c(C#Cc3cccnc3)c(-c3ccsc3)oc(=O)c2cc1OC	-17.2%	5.8%	nt	nt	6.31µM*	-32.9
COc1ccc(CNC(=O)c2cc3c(=O)n(C)c4ccccc4c3n2C)cc1	-2.3%	nt	2.5%[46.1 µM]	-9.8%[46.1 µM]	nt	1.5
C(#Cc1ccccc1)C[N+]1(CC#Cc2ccccc2)CCCCC1	?	-1.2%	-12.1%[46.1 µM]	?	?	-62.3*
CCOC(=O)C1CCN(C(=O)C(C)N(c2ccc(Oc3ccccc3)cc2)S(C)(=O)=O)CC1 (stereo unspecified)	?	-1.0%	nt	nt	10µM*	5.4
COc1ccc(-c2csc(NC(=O)c3cccc(N4C(=O)CCC4=O)c3)n2)cc1C	?	-1.5%	6.2%	0.2%	nt	?
CCc1nn(CC(=O)NCCc2ccc(OC)cc2OC)c(=O)c2cc3c(OC)cccc3n12	0.3%	nt	22.6%[46.1 µM]	nt	nt	-4.5
COc1ccc(/C=C/C(=O)NCc2cn(C)nc2C)cc1COc1ccc(Cl)cc1Br	-8.5%	-2.8%	?	?	?	12.0
COc1ccc(OCc2n(CC(=O)OC3CC(C)CCC3C(C)C)c3ccccc3[n+]2C)cc1 (stereo unspecified)	?	-5.8%	nt	nt	?	-103.3*
COc1ccc(N(C(C)C(=O)N2CCC(Cc3ccccc3)CC2)S(C)(=O)=O)cc1 (stereo unspecified)	11.2µM*	-0.8%	?	?	8.91µM*	-74.2*
COc1ccc2c(c1)CO[C@H]([C@H](O)CO)[C@H]2C=Cc1ccccc1	nt	nt	-5.6%[14.2 µM]	?	nt	nt
COc1ccc(CN2CCCC(C(=O)c3ccc(Cl)cc3)C2)cc1Cn1cccn1 (stereo unspecified)	-14.0%	2.2%	2.82µM*	10µM*	10µM*	-9.3
CC(C)(C)c1cc(-c2csc(Nc3ccccc3)[n+]2Cc2ccc(C(=O)O)cc2)cc(C(C)(C)C)c1O	31.6µM*	-3.6%	11.2µM*	-19.6%	12.8%	nt
CC1CCC(C(C)C)C(OC(=O)CSc2nccc(=O)[nH]2)C1 (stereo unspecified)	-13.2%	7.1%	0.7%	-4.4%	2.0%	-26.8
S=C(S)OC1CC2CC1C1CCCC21 (stereo unspecified)	0.0%	nt	?	-9.1%	45.6%	-60.3*
SMILES	FMDV inh	SARS PLpro yeast	Marburg entry inh	LASV entry inh	HCV inh	HCMV inh
COc1cccc(NC(=O)c2ccc(N3C(=O)C4CC=C(C)CC4C3=O)cc2)c1 (stereo unspecified)	?	0.1%	nt	nt	?	-63.8*
O=C(OCc1cc(=O)n2cc(Br)ccc2n1)C1COc2ccccc2O1 (stereo unspecified)	3.2%	-6.8%	13.9%	19.2%	13.0%	-65.5*
CC(=O)c1cccc(NC(=O)c2ccc3c(c2)CCCC3)c1	35.2%	-5.6%	nt	nt	11.2µM*	120.7
O=C(Nc1cccc(-c2cccc(Cl)c2)c1)C1CCN(CC2CCOC2)CC1 (stereo unspecified)	27.7%	-2.0%	nt	nt	10µM*	?
CC1CC1C(=O)OCc1cc(=O)n2cc(Br)ccc2n1 (stereo unspecified)	-12.0%	-10.2%	-0.5%	?	11.6%	-82.9*
CC1CCC(C(C)C)[C@H](OC(=O)c2ccccc2)C1 (stereo partly specified)	3.2%	nt	nt	nt	nt	nt
NC(=O)C1CCN(CCC(=O)Nc2ccc3c(c2)CCC3)CC1	4.3%	-19.0%	-4.0%	-4.6%	-1.0%	-4.1
S=C(NCc1cccnc1)Nc1ccc(Oc2ccc(Cl)cc2)cc1	0.0%	0.0%	?	-5.0%	?	-61.3*
Cc1ccc(CNC(=O)c2nc(SCc3ccc(F)cc3)ncc2Cl)cc1	-9.8%	nt	-3.0%[46.1 µM]	-27.6%[46.1 µM]	nt	-31.2
CN(C)CCNc1cccc2sc3ccc(O)cc3c(=O)c12	-15.7%	nt	nt	nt	nt	-3.6
C=C(C(=O)c1ccccc1)C(C)CC(=O)c1ccccc1 (stereo unspecified)	28.2µM*	-59.3%	?	?	?	-82.3*
O=c1[nH]c2ccccc2n1C1CCN(C(c2ccnc3ccccc23)c2nnnn2-c2ccc3c(c2)OCCO3)CC1 (stereo unspecified)	-21.6%	nt	nt	nt	nt	-75.7*
CC(=O)N1CCSc2ccc(S(=O)(=O)NCc3ccccc3)cc21	40.9%	3.2%	3.0%[46.1 µM]	?	?	?
COc1ccc(NC(=O)C2CCN(c3nc(C)nc4c3CCC4)CC2)cc1	?	-28.4%	?	?	3.55µM*	-70.4*
CCN(CC)CCNC(=O)CCc1c(C)nc2c(c(C)nn2-c2ccc(C)cc2)c1C	-16.2%	1.1%	nt	nt	3.55µM*	-92.9*
CCN(c1ccccc1)S(=O)(=O)c1ccc(OC)c(NC(=O)c2ccccc2OC)c1	-7.0%	-3.8%	17.9%	-11.7%	?	-7.5
COc1ccc(OC)c(/C=C2\NC(=O)NC2=O)c1	-18.8%	0.2%	nt	nt	1.7%	-81.0*
CCOc1cc(C2Sc3ccccc3NC3=C2C(=O)c2ccccc23)ccc1O (stereo unspecified)	25.4%	nt	-5.5%[46.1 µM]	?	nt	?
O=C1C2=C(Nc3ccccc3SC2c2ccc(Cl)c(Cl)c2)c2ccccc21 (stereo unspecified)	0.6%	nt	-12.7%[46.1 µM]	?	nt	-99.8*
COc1ccc(C)c2sc(NC(=O)c3ccc(S(=O)(=O)N4CCOCC4)cc3)nc12	-16.7%	nt	nt	?	nt	42.9
COc1cccc2cc(-c3nc4sc(C(=O)Nc5ccc(F)cc5F)c(C)c4c(=O)[nH]3)c(=O)oc12	7.0%	nt	nt	-2.7%[46.1 µM]	nt	+
CCC(C)[C@H](NS(=O)(=O)c1ccc(C)cc1)C(=O)N1CCC(C(=O)N2CCC(C(=O)OC)CC2)CC1 (stereo partly specified)	-0.4%	6.3%	nt	nt	17.5%	4.0
